Reference: PubChem BioAssay AID738 (SRMLSC, 2007)
Among all 98,000 compounds or so, about 4,900 (5%) were called active. The entries come from a sample that favours actives as a whole. Values without a mark were called inactive. Cut-off read from the data, not from the text of the source: active = inhibition above about 30%; inactive = the rest.

Assay: yeast control strain growth suppression – counter-screen for post-Golgi transport modulator project, primary screen (AID 738)
Conditions: efflux-deficient yeast background strain, growth absorbance A615, 16 h; at 10 µM; stronger effect = higher value

| SMILES | inhibition |
| --- | --- |
| Cc1nc2ccccc2c(=O)n1CCCn1ccnc1 | 1.67% |
| Cc1ccc(S(=O)(=O)N(CC(=O)N/N=C/c2ccc(F)cc2)c2cccc3cccnc23)cc1 | 6.82% |
| Cc1ccccc1-n1c(C)cc(/C=N/NC(=O)c2ccc(CN3CCOCC3)cc2)c1C | 7.99% |
| CCN(Cc1cc2cc(C)ccc2[nH]c1=O)S(=O)(=O)c1ccccc1 | 32.2% (active) |
| CCCSc1nc2c(c(=O)[nH]c(=O)n2C)n1CCc1ccccc1 | 16.6% |
| CCOC(=O)c1nn(-c2cccc(C)c2)cc1C(=O)c1ccccc1 | 12.9% |
| OC(COc1cccc2ccccc12)CN1CCN(c2ccccn2)CC1 (stereo not given) | -6.3% |
| NC(=O)C1CCN(C(=O)c2ccc(C(F)(F)F)cc2)CC1 | 36.9% (active) |
| Cn1c(=O)c2c(ncn2CC(COCc2ccccc2Cl)OCc2ccccc2Cl)n(C)c1=O (stereo not given) | 8.65% |
| Cc1cccc(OCc2nnc(SCc3nc4cc(C(F)(F)F)ccc4c(=O)[nH]3)o2)c1 | 2.6% |
| O=c1c2ccccc2c(-c2ccc(Br)cc2)nn1Cc1ccccc1 | 12% |
| COC(=O)c1cc(NC(=O)C2C3C=CC(C3)C2C(=O)O)cc(C(=O)OC)c1 (stereo not given) | 6.4% |
| COc1ccc(C(c2nnnn2C2CCCCC2)N2CCN(c3ccccc3F)CC2)cc1 (stereo not given) | 50.5% (active) |
| Cc1[nH]nc(-c2ccc(OCc3cnn(-c4ccccc4)c3)cc2O)c1Oc1ccc(Cl)cc1 | 0% |
| CCOc1c2ccc(C(=O)NCc3ccc(OC(F)(F)F)cc3)cc2nn1C | -2.75% |
| Cc1ccc(SCC(=O)NC(=O)NCc2ccco2)c(C)c1 | 2.9% |
| CCC(=O)NC(=Nc1nc2ccccc2s1)NC(=O)CC | 35.9% (active) |
| Cn1nnnc1SCC(=O)Nc1ccccc1C(=O)NC1CC1 | 2.02% |
| CCOC(=O)C(C(=O)OCC)C(C#N)c1ccccc1 (stereo not given) | 30.5% (active) |
| COc1ccc(CCN(C(=O)COc2ccccc2)c2nc(-c3ccccc3)cs2)cc1OC | 4.48% |
| CNS(=O)(=O)c1cnccc1N1CCN(c2cccc(C)c2)CC1 | 1.59% |
| O=C(Oc1ccccc1)Oc1ccc2c(c1)oc(=O)c1ccccc12 | 41% (active) |
| O=C1COc2ccc(NC(=O)N3CCN(c4ccc(F)cc4)CC3)cc2N1 | -5.66% |
| CS(=O)(=O)N(CC(=O)N1CCN(Cc2ccc3c(c2)OCO3)CC1)c1ccc2c(c1)OCO2 | 2.83% |
| Cc1ccc(C(=O)N2CCCC2)c(F)c1F | -0.75% |

| SMILES | inhibition |
| --- | --- |
| CCCCC(=O)Nc1nc(C)c(-c2csc(Nc3ccc(Cl)cc3)n2)s1 | 1.53% |
| CC(C)Cn1c(N)c(C(=O)NCc2cccs2)c2nc3ccccc3nc21 | 35.7% (active) |
| CC(CNc1ccc([N+](=O)[O-])cc1)NC(=O)c1ccccc1Br (stereo not given) | 1.54% |
| Cc1nnc(SCC(=O)N/N=C/c2cn(-c3ccccc3)nc2-c2ccc(F)cc2)n1-c1ccccc1 | 4.61% |
| Cc1cc2cc3c(N)[nH]nc3nc2cc1C | 8.93% |
| Cc1cccc(N2CCN(C(=O)c3cnn4c(C(F)F)cc(-c5ccccc5)nc34)CC2)c1C | 61.4% (active) |
| O=C(CSc1nc(-c2ccco2)cc(C(F)(F)F)n1)N1CCc2ccccc2C1 | 30.3% (active) |
| CCOc1ccc(S(=O)(=O)Nc2nc3cc(OC)ccc3s2)cc1 | 2.89% |
| OC(COc1ccc2ccccc2c1)CN1CCOCC1 (stereo not given) | 15.5% |
| COc1ccc(-n2nnnc2SCC(=O)Nc2ccccc2)cc1 | 2.21% |
| Cn1c(=O)c(C(=O)Nc2ncccn2)c(O)c2ccccc21 | 44.2% (active) |
| Cc1cccc(OCc2nnc(SCn3nnc4ccccc4c3=O)o2)c1 | 36.4% (active) |
| CCc1cc(C(c2ccccc2OC)N2CCOCC2)c(NC(=O)c2ccccc2)s1 (stereo not given) | 14.6% |
| COc1ccc(Nc2nc(-c3ccccc3)cs2)cc1 | 6.6% |
| CCOC(=O)/C(=C\c1ccc([N+](=O)[O-])cc1)C(=O)c1cc(C(C)=O)c(Nc2ccccc2)s1 | 92% (active) |
| O=S(=O)(Nc1ccccn1)c1ccc(Oc2ccccc2)cc1 | 5.52% |
| CCCCCOC(=O)NCCOC(=O)Nc1ccc(C(=O)OCC)cc1 | 43% (active) |
| COc1ccccc1-n1nnnc1S(=O)(=O)Cc1ccc(Cl)cc1 | 32.4% (active) |
| CCOC(=O)c1c(CN2CCOCC2)n(-c2ccccc2)c2ccc(O)cc12 | 45.2% (active) |
| COc1cccc(-c2cc3nc4c(c(N5CCC6(CC5)OCCO6)n3n2)CCCC4)c1 | 77.5% (active) |
| Cc1ccc2oc(=O)c3cnn(CC(=O)N4CCN(c5ccccn5)CC4)c3c2c1 | -3.03% |
| O=c1oc2c(CN3CCCCC3)c(O)ccc2c2c1CCCCC2 | -5.61% |
| CCC(O)CNc1nc(-n2nc(C)cc2C)nc2sc3c(c12)CC(C)(C)OC3 (stereo not given) | -1.72% |
| CCOC(=O)c1c(-c2ccccc2)csc1NC(=S)NC(=O)c1ccccc1 | 15.1% |
| COc1ccc(C(=O)c2c(C)oc3cc([N+](=O)[O-])c(O)c([N+](=O)[O-])c23)cc1 | 15% |

| SMILES | inhibition |
| --- | --- |
| CCN1CCN(c2ccc([N+](=O)[O-])cc2C(=O)c2ccc(Cl)cc2)CC1 | 26.2% |
| Cc1cccc(CSc2nnc(NC(=O)CSc3nnc(C)s3)s2)c1 | 22.5% |
| COc1ccccc1NC(=O)[C@H](COCc1ccccc1)NC(=O)OC(C)(C)C | 5.88% |
| Clc1ccc(COn2c(-c3ccc(Cl)cc3Cl)nc3ncccc32)cc1 | 66.1% (active) |
| COc1ccccc1NC(=O)COc1ccc(C(=O)OCC(=O)N(C(C)C)C(C)C)cc1OC | 13.2% |
| Cc1cc(C)n(-c2nc(SCC(=O)N3CCCC3)c3c4c(sc3n2)CCCC4)n1 | 24.5% |
| O=C(NC12CC3CC(CC(C3)C1)C2)N1CCCC(CO)C1 (stereo not given) | 7.31% |
| CCN(CC)C(=O)CSc1nnc(-c2cccc(OC)c2)o1 | 2.38% |
| CC(C)Oc1ccc(CCc2n[nH]c(=S)n2Cc2ccccc2)cc1 | -1.67% |
| O=C(NCCc1ccccc1)c1ccc(NC2=NC3CS(=O)(=O)CC3S2)cc1 (stereo not given) | -1.06% |
| CCCN(CCC)CCNC(=O)c1cc2c(C)nc3ccccc3c2o1 | -0.17% |
| Cc1cc(OC(=O)c2c(Cl)cccc2Cl)nc(C)n1 | 3.63% |
| COc1cc(OC)c(C(=O)NC2CCCCCC2)cc1OC | 46.5% (active) |
| O=S(=O)(O)c1nc2ccccc2n1Cc1ccc(Cl)cc1 | 2.95% |
| COc1ccc(NC(=O)COC(=O)Cn2c(C)nc3ccccc32)cc1OC | 1.03% |
| COc1ccccc1N1CCN(C(=O)c2cc(-c3ccc(Cl)c(Cl)c3)on2)CC1 | 2.68% |
| Cc1nc2cc(NC(=O)NCc3ccccc3)ccc2o1 | 12.9% |
| COc1ccc(C)cc1NC(=O)CCC(=O)Nc1nnc(C(F)(F)F)s1 | 0.61% |
| CC(C)c1ccc(N2CCN(C(=O)c3ccccc3NC(=O)/C=C(\C(=O)O)c3ccccc3)CC2)cc1 | 11.3% |
| Cc1ccccc1OC(=O)Cn1c(C(F)(F)F)nc2ccccc21 | 12.9% |
| CC(=C1C(=O)c2ccccc2C1=O)N1CCN(c2ccccn2)CC1 | 2.92% |
| CCn1c(O)c2ccc(C(=O)N=NC(=O)c3cccnc3)cc2c1O | 1.24% |
| Cc1cccc(NC(=O)CSc2nnc(NC(=O)CN3CCOCC3)s2)c1 | -6.56% |
| COc1ccc(CNC(=O)C2CCC(CNc3c(N4CCOCC4)c(=O)c3=O)CC2)cc1 (stereo not given) | 3.7% |
| C=CCn1c(N)c(C(=O)OCC(C)C)c2nc3ccccc3nc21 | 9.88% |

| SMILES | inhibition |
| --- | --- |
| CC(C)NC(=O)c1ccc(Sc2ccccc2)c([N+](=O)[O-])c1 | -2.82% |
| CCOc1cc(NC(=O)c2ccco2)c(OCC)cc1NC(=O)COc1ccccc1 | 6.65% |
| O=C(NCc1cccnc1)c1cccnc1Sc1ccc(Cl)cc1 | -2.08% |
| Cc1cccc2cc(CN(Cc3cccs3)C(c3nnnn3C3CCCC3)C(C)C)c(=O)[nH]c12 (stereo not given) | 23% |
| O=C(COc1ccc(/C=N/NS(=O)(=O)c2ccccc2)cc1)NCCc1ccccc1 | 5.69% |
| O=c1oc2c(Cl)cc(Cl)cc2cc1-c1nnc(Nc2ccccc2F)s1 | -3.4% |
| CCOC(=O)CSc1nnc(-c2cccc(Br)c2)o1 | 31.6% (active) |
| O=C(NCc1ccco1)c1cc2sccc2n1Cc1ccc(F)cc1 | 27.8% |
| Fc1ccccc1/C=C1\CCCC2=C1Nc1ncnn1C2c1ccccc1F (stereo not given) | 35.8% (active) |
| CC(Oc1ccc(-c2ccccc2)c(F)c1)c1ccn(S(=O)(=O)c2cccc3ccccc23)n1 (stereo not given) | 7.08% |
| Oc1ccccc1/C=N/n1c(-c2cccs2)n[nH]c1=S | 7.52% |
| ONC(=Nc1ccccc1)c1ccccc1Cl | 24.2% |
| O=C(Nc1ncc2c(n1)-c1ccccc1OC2)c1ccc(Cl)cc1 | 22.5% |
| COc1ccc(CCn2nnnc2C(c2ccccc2)N2CCN(C)CC2)cc1OC (stereo not given) | 22.5% |
| O=C(Nc1ccc(Oc2ccccc2)cc1)c1ccco1 | -0.32% |
| Nc1ccc(Oc2ccc(Cl)cc2)cc1 | 10% |
| CC1(C)CC(=O)C2=C(C1)N=C1SCCC(=O)N1C2c1ccc(C(F)(F)F)cc1 (stereo not given) | 10.4% |
| CCn1c(SCCC(C)C)nnc1-c1c[nH]c2ccccc12 | 56.1% (active) |
| CC(C)OCCCNC(=O)C1CC(=O)N(C2CCCCCCC2)C1 (stereo not given) | 0.87% |
| O=C(Cn1cnc2c(cnn2-c2ccccc2)c1=O)NCc1ccccc1 | 2.17% |
| O=C(O)c1ccccc1NC(=S)NC(NC(=O)c1ccccc1[N+](=O)[O-])C(Cl)(Cl)Cl (stereo not given) | 21.6% |
| Cc1ccc(-n2c(C)cc(/C=N/Nc3ccc([N+](=O)[O-])cn3)c2C)c(C)c1 | 3.3% |
| Cc1cc(C)c(C#N)c(SCc2[nH]nc3c2C(c2ccccc2)C(C#N)=C(N)O3)n1 (stereo not given) | -0.29% |
| N#Cc1nc(COc2ccc(-c3ccccc3)cc2)oc1NCc1cccnc1 | 94.2% (active) |
| CCC(C)(C)n1nnnc1C(c1cccs1)N1CCN(c2nc3ccccc3s2)CC1 (stereo not given) | 34.9% (active) |
